The values that follow come from paper PMC5540273 (PLoS ONE, 2017).

Some test systems named below: TNNI3K; TRKB; TRPM6; TSSK1B; TSSK3; TTK; TXK.
Settings in all cases: concentration: 1 μM, replicates: in singlicate; n = 1
A further test relates to T1, TRKA.
T1 construct: gene NTRK1

A further test relates to T2, TRKC.
T2 construct: gene NTRK3

The test system of test [1] is TYK2(JH1domain-catalytic).

Molecules are shown by their SMILES.
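Further: KINOMEscan kinase panel screen.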

Regarding `O=C(Nc1cccc(-c2nn3ncccc3c2-c2ccnc(Nc3ccccc3)n2)c1)c1c(F)cccc1F` [GSK198271], the “%Inh” value came to 36% with TNNI3K; 0% with TRKA; 0% in the test on TRKB; 0% in the test with TRKC; 55% in the test on TRPM6; 0% with TSSK1B. Also, the “%Inh” value in the test on TSSK3 is 18%; in the test with TTK, 7%; in the test with TXK it was 84%; in test [1], 7%.

Turning to `Cc1occc1-c1ncc(OC[C@@H](N)Cc2c[nH]c3ccccc23)cc1-c1ccc2[nH]nc(C)c2c1.O=C(O)C(F)(F)F` [GSK682037], the “%Inh” value in the test with TNNI3K is reported as 5%; with TRKA it was 33%; with TRKB, 13%; in the test on TRKC, 0%; in the test on TRPM6, 0%; in the test with TSSK1B, 16%. In addition, the “%Inh” value in the test on TSSK3 is 13%; with TTK, 22%; in the test on TXK, 47%; in test [1], 7%.

As to `COc1ccc(Nc2nccc(NCCNC(=O)c3cc4ccccc4s3)n2)cc1` [GSK1379896], the “%Inh” value is recorded as 13% in the test on TNNI3K; 18% with TRKA; 0% in the test on TRKB; 0% in the test on TRKC; 34% in the test on TRPM6; 0% in the test with TSSK1B. Further, the “%Inh” value is 20% in the test with TSSK3, 0% in the test with TTK, 0% with TXK and 25% in [1].

On to `c1ccc(Oc2ccc(Nc3ccnc4cc(-c5ccc(CNCCN6CCOCC6)o5)ccc34)cc2)nc1` [GW567145], for which the “%Inh” value with TNNI3K came to 0%; with TRKA, 100%; with TRKB, 53%; in the test with TRKC, 42%; in the test on TRPM6, 14%; in the test on TSSK1B, 0%. Besides, the “%Inh” value came out at 2% with TSSK3, 7% in the test with TTK, 1% in the test on TXK and 0% in [1].

As to `CNC(=O)c1ccccc1Nc1nc(Nc2ccc(N3CCOCC3)cc2)ncc1Cl.Cl` [GSK1576028], the “%Inh” value in the test with TNNI3K stood at 50%; with TRKA it was 100%; in the test with TRKB it was 96.6%; in the test on TRKC, 97.1%; in the test with TRPM6, 75%; in the test with TSSK1B it was 15%. Further, the “%Inh” value with TSSK3 is listed as 17%; in the test with TTK, 95%; in the test with TXK, 97.6%; in test [1], 99.9%.

Take `CCn1c(-c2nonc2N)nc2c(C#CC(C)(C)O)nc(OC[C@H](N)c3ccccc3)cc21` [GSK943949]: the “%Inh” value in the test with TNNI3K is listed as 0%; with TRKA it was 18%; in the test with TRKB it was 0%; in the test with TRKC, 18%; in the test on TRPM6 it was 0%; with TSSK1B it was 49%. The “%Inh” value in the test with TSSK3 was 82%; in the test with TTK, 15%; in the test with TXK, 8%; in [1], 19%.

Consider `Oc1cc(Nc2ccnc3cc(I)ccc23)ccc1F` [GW552771], for which the “%Inh” value in the test with TNNI3K is on record as 2%; in the test on TRKA it was 0%; with TRKB, 23%; in the test with TRKC, 26%; in the test on TRPM6 it was 26%; with TSSK1B it was 6%. In addition, the “%Inh” value is given as 13% in the test on TSSK3, 0% in the test on TTK, 94.5% in the test with TXK and 32% in test [1].

With `Nc1ncc(-c2cccnc2)c2scc(-c3ccc4c(c3)CCN4C(=O)Cc3ccccc3)c12` [GSK683281], the “%Inh” value in the test with TNNI3K is reported as 20%; with TRKA, 22%; with TRKB, 0%; in the test with TRKC, 0%; in the test with TRPM6 it was 40%; in the test with TSSK1B it was 20%. In addition, the “%Inh” value with TSSK3 was found to be 22%; in the test with TTK it was 0%; with TXK, 10%; in test [1] it was 11%.

Consider `COc1cc(Nc2nccc(-c3c(-c4cccc(NC(=O)c5c(F)cccc5F)c4)nn4ccccc34)n2)cc(OC)c1OC` [GSK323521], for which the “%Inh” value is recorded as 3% with TNNI3K; 78% in the test with TRKA; 35% with TRKB; 40% with TRKC; 16% with TRPM6; 0% in the test with TSSK1B. Further, the “%Inh” value with TSSK3 was found to be 20%; with TTK, 10%; in the test on TXK it was 0%; in test [1], 0%.

For the compound `CC(=O)N1CCN(c2ccc(Nc3nccc(-c4sc(C(C)C)nc4-c4cccc(NS(=O)(=O)c5cccc(Cl)c5)c4)n3)cn2)CC1` [GSK1660437], the “%Inh” value with TNNI3K amounted to 22%; in the test with TRKA it was 45%; in the test with TRKB, 0%; in the test with TRKC it was 0%; in the test with TRPM6, 41%; with TSSK1B, 10%. Further, the “%Inh” value in the test on TSSK3 was 4%; in the test with TTK it was 56%; with TXK, 20%; in test [1], 29%.

For the compound `CC(=O)Nc1nc2cnc(Nc3cc(NC(=O)c4cccc(C5(C#N)CC5)c4Cl)ccc3C)nc2s1`, the “%Inh” value in the test with TNNI3K amounted to 18%; in the test on TRKA, 0%; in the test with TRKB, 0%; with TRKC, 0%; in the test with TRPM6, 0%; in the test with TSSK1B it was 0%. Besides, the “%Inh” value stood at 0% with TSSK3, 21% in the test with TTK, 33% in the test with TXK and 0% in [1].

On to `Cn1cc(-c2[nH]c3cc(NC(=O)[C@H](N)C4CCCCC4)cc4c3c2C=NNC4=O)cn1`, for which the “%Inh” value was 54% in the test on TNNI3K; 91.6% in the test with TRKA; 64% in the test with TRKB; 57% in the test with TRKC; 11% in the test on TRPM6; 73% in the test on TSSK1B. For the same compound, the “%Inh” value with TSSK3 is 23%; with TTK, 0%; with TXK, 32%; in [1], 95.1%.

`CN1CCN(CCCNc2nccc(-c3c(-c4ccc(F)cc4)nn4cc(C(F)(F)F)ccc34)n2)CC1` [GW621581]: the “%Inh” value in the test with TNNI3K is reported as 0%; with TRKA it was 0%; in the test with TRKB, 11%; in the test on TRKC, 5%; with TRPM6, 1%; with TSSK1B, 0%. Further, the “%Inh” value is 0% with TSSK3, 0% in the test on TTK, 14% with TXK and 28% in test [1].

As to `O=C(Nc1ccccc1F)NC1CCN(c2ccnc(Nc3ccc(F)cc3)n2)CC1` [GSK1379800], the “%Inh” value was 0% in the test with TNNI3K; 0% with TRKA; 0% in the test with TRKB; 6% in the test on TRKC; 0% in the test on TRPM6; 1% in the test on TSSK1B. Further, the “%Inh” value is listed as 22% with TSSK3, 0% in the test with TTK, 46% in the test on TXK and 28% in test [1].

Take `O=C(O)C(F)(F)F.O=C(O)C(F)(F)F.O=c1[nH]ccc2nc(N[C@@H]3CCCNC3)nc(Nc3ccc(S(=O)(=O)N4CCOCC4)cc3)c12` [GSK2177277]: the “%Inh” value in the test on TNNI3K is reported as 15%; in the test with TRKA, 100%; in the test on TRKB, 92.5%; with TRKC it was 98%; in the test with TRPM6 it was 19%; in the test with TSSK1B, 95.1%. The “%Inh” value turned out to be 99.7% in the test on TSSK3, 96.8% with TTK, 35% with TXK and 99.7% in test [1].
